# High-throughput results from PubChem BioAssay.
# This is a sample that favours compounds with a hit; in the whole collection about 12% have one here.
# BAZ2B inh – inhibitors of human BAZ2B bromodomain | AlphaScreen BAZ2B-H3K14Ac peptide displacement | Potency, µM (top dose mostly 114 µM), for inactives: top-dose activity change, negative = inhibition, most hits filed as inhibitors | 360,000 compounds, 4.4% hits | AID 504333; also: % is scaled to controls: 0 for no effect and ±100 for the full control effect; nearly all actives have a fitted effect of over 60% in size
#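 AlphaScreen displacement: compounds (up to 110uM) incubated 30 min at room temperature with a preformed 50 nM BAZ2B/50 nM biotinylated H3K14Ac peptide complex in PBS pH 7.4 with Tween-20. Donor and acceptor beads at 10 ug/mL final added, 20 min light-protected before reading.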
# Sfp inh – blocks B. subtilis Sfp PPTase activity. Q9F4F7. Biochemical Sfp PPTase activity, qHTS. Potency, µM, for the others: largest response in the series, negative = inhibition, most hits filed as inhibitors. 310,000 compounds, 3.5% hits;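 also: the enzyme is Sfp with the accession as filed and its product quenches rhodamine fluorescence; 0% = enzyme reaction without inhibitor and -100% = no enzyme wells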
#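 Reaction rates are the 30-min fluorescence difference (ex 525, em 598 nm) in wells containing 15 nM Sfp, 5 uM rhodamine-CoA and 12.5 uM BHQ-2-YbbR at pH 7.6 with 10 mM MgCl2.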
# HP1b chromo inh – HP1-beta chromodomain-methylated histone interaction inhibition. 390,000 compounds, 0.56% hits. Potency, µM (titrated, usually from 114 µM), for the others: at the top dose activity change, negative = inhibition, hits mostly inhibitors. P83916. AID 540317. AlphaScreen HP1-beta / biotin-H3K9me3 peptide binding; also: nearly all actives have a fitted effect of over 70% in size
#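 HP1-beta protein (50 nM final) preincubated 30 min at room temperature with biotinylated H3(1-18)K9me3 peptide (50 nM) in PBS pH 7.4, 0.01% Tween-20, then compound added for 30 min. AlphaScreen streptavidin donor/nickel chelate acceptor beads (10 ug/mL final), 30 min dark, luminescence read.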
# PLK1 PBD inh – PLK1 (human) polo-box domain binding inhibition. 360,000 compounds, 2.8% hits. Potency, µM, for inactives: max response, negative = inhibition, usual class: inhibitors. AID 720504. P53350. Plk1 PBD binding of FITC phosphopeptide, fluorescence polarization; also: series mostly up to about 57 µM; % is scaled to controls: 0 for no effect and ±100 for the full control effect; nearly all actives have a fitted effect of over 65% in size
# JMJD2A Tudor inh – inhibitors of human JMJD2A Tudor domain; Potency, µM (highest dose often 114 µM), inactives show top-dose activity change, negative = inhibition, actives largely listed as inhibitors; AlphaScreen JMJD2A-Tudor / H3K4me3 peptide binding; 390,000 compounds, 4.4% hits; also: % is scaled to controls: 0 for no effect and ±100 for the full control effect; nearly all actives have a fitted effect of over 50% in size
# Target sequence (O75164 whole entry, looked up, the tested form may be a part): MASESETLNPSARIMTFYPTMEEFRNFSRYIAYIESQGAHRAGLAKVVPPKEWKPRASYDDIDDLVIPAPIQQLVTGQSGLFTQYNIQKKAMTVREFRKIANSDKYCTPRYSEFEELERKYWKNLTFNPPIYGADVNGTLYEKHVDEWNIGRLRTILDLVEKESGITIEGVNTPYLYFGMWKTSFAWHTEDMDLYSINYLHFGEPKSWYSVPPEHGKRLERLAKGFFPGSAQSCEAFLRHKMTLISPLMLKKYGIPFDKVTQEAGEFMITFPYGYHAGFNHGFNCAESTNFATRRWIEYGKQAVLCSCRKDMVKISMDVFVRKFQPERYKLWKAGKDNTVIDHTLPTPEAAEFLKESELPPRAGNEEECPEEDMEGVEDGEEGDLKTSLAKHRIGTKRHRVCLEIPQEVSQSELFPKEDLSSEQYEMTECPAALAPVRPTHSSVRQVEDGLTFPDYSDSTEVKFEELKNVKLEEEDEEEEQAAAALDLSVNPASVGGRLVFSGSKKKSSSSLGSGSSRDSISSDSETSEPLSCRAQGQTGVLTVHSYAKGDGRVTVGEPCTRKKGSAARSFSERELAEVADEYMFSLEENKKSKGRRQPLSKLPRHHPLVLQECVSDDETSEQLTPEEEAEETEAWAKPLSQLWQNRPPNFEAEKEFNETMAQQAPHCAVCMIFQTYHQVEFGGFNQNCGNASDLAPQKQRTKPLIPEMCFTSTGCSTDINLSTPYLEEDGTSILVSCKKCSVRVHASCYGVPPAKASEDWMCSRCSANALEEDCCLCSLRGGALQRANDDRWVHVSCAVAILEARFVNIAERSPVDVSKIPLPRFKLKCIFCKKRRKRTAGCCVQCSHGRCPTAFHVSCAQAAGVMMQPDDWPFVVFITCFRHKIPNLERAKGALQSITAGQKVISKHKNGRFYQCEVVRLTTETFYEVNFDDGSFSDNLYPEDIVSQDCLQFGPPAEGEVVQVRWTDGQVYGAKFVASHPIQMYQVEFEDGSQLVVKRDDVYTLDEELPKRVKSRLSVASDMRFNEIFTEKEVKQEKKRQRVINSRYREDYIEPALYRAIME
# G9a block – G9a (human) methyltransferase inhibition | Potency, µM (highest dose often 102 µM), for the others: at the highest dose activity, negative = inhibition, usual class: inhibitors | G9a H3K9 monomethylation, AlphaScreen, 2 h | 350,000 compounds, 8.8% hits | Q96KQ7; also: % is scaled to controls: 0 for no effect and ±100 for the full control effect; nearly all actives have a fitted effect of over 75% in size
#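 Chemiluminescent proximity detection of H3K9 monomethylation, read after 10 min bead incubation in the dark. Reaction: 20 nM G9a, 500 nM biotin-H3K9 peptide, 20 uM SAM cofactor, 2 h, room temperature, following 15 min enzyme-compound preincubation.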
# Active calls of the source: *; u = inconclusive; x = no result shown; ! = not confirmed by another sample; [ ] = remark or other dose. Calls follow the shape of the dose curve; as a rule, active = well fitted curve in the direction sought with a large enough effect; inconclusive = small, poorly fitted or top-dose-only effect, or another doubt; inactive = no such curve, though single readings can be large; an effect the other way counts as inactive or inconclusive. Potency is read from the fitted curve at half-maximal effect.
SMILES,BAZ2B inh,Sfp inh,HP1b chromo inh,PLK1 PBD inh,JMJD2A Tudor inh,G9a block
CC1CC(C)C(=O)[C@H](C(O)CC2CC(=O)NC(=O)C2)C1 (stereo not given in full),x,21%,x,x,x,-30%[2.33 µM]
O=C1NC(=O)C(=C/C=C/c2coc3ccc(Br)cc3c2=O)C(=O)N1,-34%,-14%,x,x,x,8.9µM*
N#CC1(N2CCCCC2)CCCCC1,x,14%,x,x,x,-4%[12.7 µM]
O=c1c2ccccc2nc(/C=C/c2ccc(O)c(O)c2)n1-c1ccccc1,u,-15%,-15%,45%,-34%,7.9µM*
c1cncc(CNC2=NCCCCC2)c1,79µM*,8%,4%,-7%,-12%,u
OC[C@@H]1[C@@H](O)[C@H](O)[C@H]2[C@@H](O)CCN21,x,0%,x,x,x,x
CN1CCc2nc3sc(C#N)c(N)c3c(-c3cccs3)c2C1,u,50µM*,5%,-24%,-28%,u
COC1C(OC(=O)c2ccc(C)[nH]2)C(O)C(Oc2ccc3c(O)c(NC(=O)c4ccc(O)c(CC=C(C)C)c4)c(=O)oc3c2Cl)OC1(C)C (stereo not given),u,9%,u,-6%,50µM*,x
CN1C(=O)C(C)(C2=CCCCC2)C(=O)NC1=S (stereo not given),x,x,0%,-23%,-9%,x
CCOC(=O)N(c1ccccc1)P1(=S)OCCO1,7%,40µM*,-21%,12µM*,-23%,u
Cc1cccc(C(=O)Nc2ccc3c(c2)CC2(C(=O)N(C)C(=O)N(C)C2=O)C2CCCN32)c1 (stereo not given),-16%,-23%,39%,-12%,-21%,28µM*
N[C@@H](Cn1cc(I)c(=O)[nH]c1=O)C(=O)O,x,u,x,x,x,35µM*
Cc1ccccc1N1CCN(Cc2ccc3c(c2)OCO3)CC1,u,-6%,4%,-8%,5.6µM*,7.9µM*
CCC(C)n1c(O)c(/C=N/Nc2ccccc2)c(=O)[nH]c1=S (stereo not given),u,45µM*,6%,-10%,u,1.1µM*
COc1ccc2[nH]c3c(c2c1)CCNC3C (stereo not given),-24%,12%,45%,-6%,-23%,19%
CCC1CN2CCC1CC2C(O)c1ccnc2ccccc12 (stereo not given),x,4%,x,x,x,x
O=C1NC(=S)NC(=O)C1=Cc1ccc(OCc2ccccc2)cc1,x,x,-9%,2.7µM*,79µM*,x
Cc1ccc2c(c1)CC1(CN2C)C(=O)NC(=O)N(c2ccccc2C)C1=O (stereo not given),-5%,-9%,34%,-19%,-5%[57.1 µM],10µM*
COc1ccc(CCN)cc1OC,-11%,-10%,29%,-5%,-10%,49%[59 µM]
CC(N)c1cccc(Cl)c1Cl (stereo not given),x,x,x,x,x,8%[59 µM]
O=C(O)Cn1cc(/C=C2\C(=O)NC(=O)N(Cc3ccco3)C2=O)c2ccccc21,71µM*,28µM*,-31%,9.5µM*,79µM*,16µM*
COc1ccc(OC)c(C(Nc2ccccc2)P(=O)(OC(C)C)OC(C)C)c1 (stereo not given),-11%,13%,19%,7%,0%,u
C=CCN1CC[C@@]23c4c5ccc(O)c4O[C@H]2/C(=N\N=C2/CC[C@@]4(O)[C@H]6Cc7ccc(O)c8c7[C@@]4(CCN6CC=C)[C@@H]2O8)CC[C@]3(O)[C@@H]1C5,x,-10%,x,x,x,x
O=C(Nc1ccc(Br)cc1C(=O)c1ccccc1Cl)c1ccccc1F,-2%,x,35%,x,-2%,-7%[59 µM]
COc1cccc(CCNCc2cccc(C(F)(F)F)c2)c1,56µM*,-7%,u,-8%,2.5µM*,10µM*
SMILES,BAZ2B inh,Sfp inh,HP1b chromo inh,PLK1 PBD inh,JMJD2A Tudor inh,G9a block
CCc1ccc(/C=C(/C#N)C(N)=S)cc1,u,u,u,7.5µM*,-34%,8.9µM*
N[C@@H](Cc1ccc(N(CCCl)CCCl)cc1)C(=O)O,-27%,u,25%,-11%,-27%,7.9µM*
O=C(Cc1ccc(N(CCCl)CCCl)cc1)NC(Cc1ccc(Cl)cc1)C(=O)O (stereo not given),-9%,12%,45%,-9%,-10%,u
O=c1[nH]sc2cc(F)ccc12,45µM*,3.2µM*,u,3.8µM*,22µM*,1.6µM*
Cc1cc(OC(=O)N(C)C)nn1C(=O)N(C)C,x,-11%,x,x,x,x
c1ccc(C2(NC3=NCCO3)CCCCC2)cc1,x,x,x,-8%,x,x
O=C(C1CCCN(S(=O)(=O)c2cccc3nsnc23)C1)N1CCN(c2cccc(Cl)c2)CC1 (stereo not given),x,x,5%,x,u,u
CCN(CC)c1ccc(CNc2nc3ccccc3n2C)cc1,45µM*,-2%,24%,-1%,u,x
O=c1c2ccccc2nc(/C=C/c2ccc([N+](=O)[O-])o2)n1-c1ccc(O)cc1,u,-14%,18%,-3%,-35%,50µM*
C=C(CC1(C(C)NP(=O)(c2ccccc2)c2ccccc2)CC1)c1ccccc1 (stereo not given),x,-10%,x,x,x,x
Cc1ccc(-n2c(O)c(/C=C3/C(c4ccccc4)=Nc4ccccc43)c(=O)[nH]c2=O)cc1,u,-24%,-31%,8.4µM*,u,35µM*
CN(C)c1ccc(C=C(C#N)C#N)cc1,-21%,21%,28%,-16%,-18%,7%[59 µM]
CC12CCC3C(CCC4(O)CC(O)CCC34C=NO)C1(O)CCC2C1=COC(=O)C1 (stereo not given),x,x,21%,-1%,-23%,x
Cc1ccc2c(c1)CC1(CN2C)C(=O)NC(=O)N(c2cccc(C)c2C)C1=O (stereo not given),-2%,-8%,49%,-24%,-15%,7.9µM*
O=c1[nH]c(=S)[nH]c(O)c1N=Nc1ccc(-c2ccccc2)cc1[N+](=O)[O-],7.9µM*,79µM*,x,x,x,11µM*
O=C(NCCc1ccc(Cl)cc1)C(=O)NCC(c1cccs1)S(=O)(=O)c1cccs1 (stereo not given),1%,x,53%,x,-5%,1%[59 µM]
Cn1c(=O)oc2cc(S(=O)(=O)N3CCCC(C(=O)N4CCN(c5cccc(Cl)c5)CC4)C3)ccc21 (stereo not given),-12%,x,27%,x,-15%,u
Fc1ccccc1N1CCN(Cc2ccc3c(c2)OCO3)CC1,35µM*,u,u,-5%,3.5µM*,7.9µM*
CCOc1ccccc1NC(=O)CCn1cccc1,x,18%,8%,-11%,-17%,u
COc1ccc(O)c(C(C)(C)C)c1,-34%,16%,-1%,-10%,-19%,u
CNCCc1c[nH]c2ccc(O)cc12,x,-1%,u,-2%,22µM*,10µM*
COc1cc(CNCCc2c[nH]c3ccccc23)cc(OC)c1OC,x,x,x,-3%,x,x
